Data reported in PubChem BioAssay (Tox21).
Inconclusive results are not listed. Active and inactive are the calls of the source. Unless noted, calls follow the shape of the dose curve; as a rule, active = well fitted curve in the direction sought with a large enough effect in the repeat runs; inconclusive = weak or mixed curves; inactive = no such curve, though single readings can be large; an effect the other way counts as inactive or inconclusive.

Key:
[1] = qHTS assay for small molecule agonists of the p53 signaling pathway (AID 651631; calls by dose curve; also: nearly all actives have a fitted effect of over 15% in size)
Outline: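 We treat p53RE-bla HCT-116 cells with compounds for 16 h at 37 °C, add LiveBLAzer B/G FRET substrate for 2 h at room temperature, and measure fluorescence intensity.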

[2] = qHTS assay for small molecules that induce genotoxicity in human embryonic kidney cells expressing luciferase-tagged ATAD5 (AID 651632); also: nearly all actives have a fitted effect of over 15% in size
Outline: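 A rise in luciferase signal from ATAD5-tagged HEK293T cells marks genetic stress. Cells were exposed to compounds for 16 hr at 37C, 5% CO2, then luciferase was quantified after a 30 min room-temperature incubation with Amplite.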

[3] = qHTS assay for small molecule agonists of the p53 signaling pathway - cell viability (AID 651633; calls by dose curve;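 also: p53RE-bla HCT reporter cells with a stable beta-lactamase p53 reporter; nearly all actives have a fitted effect of over 30% in size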)
Outline: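 p53RE-bla cells, seeded at 4,000 per well and rested 5 h at 37 C/5% CO2, received compounds in DMSO for 16 h at 37 C. CellTiter-Glo was then added, and luminescence was read after 30 min at room temperature to gauge cytotoxicity.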

[4] = qHTS assay for small molecules that induce genotoxicity in human embryonic kidney cells expressing luciferase-tagged ATAD5 - cell viability (AID 651634; calls by dose curve; also: nearly all actives have a fitted effect of over 25% in size)
Outline: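 Cytotoxicity counter-readout: after 15.5 hr compound treatment at 37C, live-cell protease activity in ATAD5-luciferase HEK293T cells measured by CellTiter-Fluor fluorescence, 30 min development at 37C.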

[5] = qHTS assay for small molecule disruptors of the mitochondrial membrane potential - cell viability (AID 720634; calls by dose curve;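 also: human HepG2 liver cancer cells; nearly all actives have a fitted effect of over 20% in size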)
Outline: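 Cytotoxicity was quantified from ATP content by CellTiter-Glo luminescence in the same wells as the MMP dye read-out. HepG2 (2,000 cells/well) were plated overnight and exposed to compounds for 1 hr at 37 C.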

[6] = qHTS assay for small molecule disruptors of the mitochondrial membrane potential (AID 720635)
Outline: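 HepG2 cells (2,000/well) attached overnight at 37C, then took compound for 1 hr at 37C, 5% CO2. Mito-MPS dye was added for 30 min; fluorescence was read at 490/535 nm (monomers) and 540/590 nm (aggregates).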

[7] = qHTS assay to test for compound auto fluorescence at 590 nm (red) in HepG2 cells (AID 720674)
Outline: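 Intrinsic compound fluorescence in the red window (Ex/Em 540/590 nm) is measured in attached HepG2 cells exposed for 1 hr, DMSO vehicle as baseline, benchmarked to Rose Bengal sodium.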

[8] = qHTS assay to test for compound auto fluorescence at 535 nm (green) in HepG2 cells (AID 720675)
[9] = qHTS assay to test for compound auto fluorescence at 460 nm (blue) in HEK293 cells (AID 720678)
Outline: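 HEK293 cells (2,000/well, medium with 10% dialyzed FBS) attached 4-5 hr, then exposed to compound overnight at 37C, 5% CO2. Blue fluorescence read at 405/460 nm, with triamterene as reference fluorophore.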

[10] = qHTS assay to test for compound auto fluorescence at 590 nm (red) in HEK293 cells (AID 720679)
Outline: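 HEK293 cells (2,000/well, 10% dialyzed FBS) attached 4-5 hr, then dosed with compound or DMSO and incubated overnight at 37C, 5% CO2. Red fluorescence read at 540/590 nm, Rose Bengal sodium as reference fluorophore.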

[11] = qHTS assay to test for compound auto fluorescence at 535 nm (green) in HEK293 cells (AID 720680)
[12] = qHTS assay to test for compound auto fluorescence at 460 nm (blue) in HEK293 cell free culture (AID 720681)
Outline: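 Test compounds were pinned into cell-free culture medium (DMEM with 10% FBS) and fluorescence was read directly at Ex/Em 405/460 nm. Signals were expressed as fluorescence equivalents of triamterene, with DMSO vehicle as control.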

[13] = qHTS assay to test for compound auto fluorescence at 590 nm (red) in HEK293 cell free culture (AID 720683)
Outline: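 Tox21 10K library compounds were pinned into cell-free DMEM with 10% FBS and fluorescence was read at excitation 540 nm. Activity is expressed as Rose Bengal sodium equivalency.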

[14] = qHTS assay to test for compound auto fluorescence at 590 nm (red) in HepG2 cell free culture (AID 720684)
Outline: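 Readout: intrinsic compound fluorescence at 590 nm emission after 540 nm excitation, scaled to Rose Bengal sodium. Matrix was cell-free MEM with 10% FBS; DMSO vehicle wells served as control.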

[15] = qHTS assay to test for compound auto fluorescence at 460 nm (blue) in HepG2 cell free culture (AID 720685)
Outline: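 Cell-free plates of MEM plus 10% FBS received 23 nL compound or DMSO vehicle; blue-channel (405/460 nm) intensity scored against triamterene as reference fluorophore.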

[16] = qHTS assay to test for compound auto fluorescence at 535 nm (green) in HepG2 cell free culture (AID 720686)
[17] = qHTS assay to test for compound auto fluorescence at 460 nm (blue) in HepG2 cells (AID 720687)
Outline: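 Cells (2,000/well in MEM with 10% FBS) attached overnight at 37 C, then were exposed to compound or DMSO for 1 hr at 37 C, 5% CO2. Fluorescence read at Ex/Em 405/460 nm, expressed as triamterene-equivalent signal.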

[18] = molecular target: Glucocorticoid receptor (Homo sapiens) (UniProt P04150); assay: qHTS assay to identify small molecule agonists of the glucocorticoid receptor (GR) signaling pathway (AID 720691; active = well fitted activation curve with a large enough effect in the signal ratio in the repeat runs, not every such curve was filed as active; the % refers to the signal ratio); settings: GR-bla HeLa, beta-lactamase reporter ratio, 18 h; activation: at 62.4 µM (top of the series)
Glucocorticoid receptor (Homo sapiens), sequence (P04150 whole entry, looked up): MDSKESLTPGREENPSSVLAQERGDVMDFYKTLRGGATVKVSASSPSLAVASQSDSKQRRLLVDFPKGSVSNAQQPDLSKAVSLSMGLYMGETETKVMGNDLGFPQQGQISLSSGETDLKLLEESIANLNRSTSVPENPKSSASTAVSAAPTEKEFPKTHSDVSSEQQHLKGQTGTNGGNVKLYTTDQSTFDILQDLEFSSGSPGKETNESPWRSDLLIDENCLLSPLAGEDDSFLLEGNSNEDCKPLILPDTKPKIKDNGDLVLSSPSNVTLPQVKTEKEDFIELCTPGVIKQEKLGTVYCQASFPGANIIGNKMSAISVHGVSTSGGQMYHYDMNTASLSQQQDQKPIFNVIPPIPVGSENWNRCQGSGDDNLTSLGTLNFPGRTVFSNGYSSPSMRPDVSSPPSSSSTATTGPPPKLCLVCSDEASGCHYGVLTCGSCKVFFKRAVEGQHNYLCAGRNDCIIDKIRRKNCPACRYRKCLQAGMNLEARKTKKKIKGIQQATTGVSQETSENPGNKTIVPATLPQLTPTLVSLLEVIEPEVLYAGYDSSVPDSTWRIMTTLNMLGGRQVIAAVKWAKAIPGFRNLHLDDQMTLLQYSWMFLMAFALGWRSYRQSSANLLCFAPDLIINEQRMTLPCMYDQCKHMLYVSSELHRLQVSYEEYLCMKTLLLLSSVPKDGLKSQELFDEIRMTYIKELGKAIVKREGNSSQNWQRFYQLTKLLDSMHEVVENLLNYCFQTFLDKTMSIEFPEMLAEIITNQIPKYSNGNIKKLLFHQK
Outline: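 Agonist-mode qHTS in HeLa cells stably expressing a glucocorticoid-response-element beta-lactamase reporter. Fluorescence intensity read with FRET substrate (2 h, room temperature) after 18 h compound treatment at 37 C.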

[19] = molecular target: Glucocorticoid receptor (Homo sapiens) (UniProt P04150); assay: qHTS assay to identify small molecule antagonists of the glucocorticoid receptor (GR) signaling pathway (AID 720692; active = well fitted inhibition curve with a large enough effect in the signal ratio in the repeat runs, not every such curve was filed as active; the % refers to the signal ratio)
Outline: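 Inhibition of dexamethasone-driven (5 nM final) beta-lactamase expression was measured in GRE-reporter HeLa cells over 18 h at 37C. Fluorescence was read after 2 h with the B/G FRET substrate at room temperature.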

[20] = qHTS assay to test for compound auto fluorescence at 535 nm (green) in HEK293 cell free culture (AID 720682)
Outline: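 Green-channel intensity (Ex/Em 485/535 nm) was recorded from compound-treated wells containing only DMEM with 10% FBS. Fluorescein provided the equivalency standard.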

Measured: Potency

COc1nc(C)nc(NC(=O)NS(=O)(=O)c2ccccc2Cl)n1
inactive: [1] | [2] | [3] | [4] | [5] | [6] | [7] | [8] | [9] | [10] | [11] | [12] | [13] | [14] | [15] | [16] | [17] | [18] | [19]

O=C(NC(=O)c1ccccc1Cl)Nc1ccc(OC(F)(F)F)cc1
inactive: [1] | [2] | [3] | [4] | [5] | [6] | [7] | [9] | [11] | [12] | [20] | [13] | [14] | [15] | [16] | [17] | [18] | [19]

CC(Cl)CCl (stereo not given)
inactive: [1] | [2] | [3] | [4] | [5] | [6] | [7] | [8] | [9] | [10] | [12] | [20] | [13] | [14] | [15] | [17] | [18] | [19]

Clc1ccc(C2(Cn3cncn3)OCCO2)c(Cl)c1
inactive: [1] | [2] | [3] | [4] | [5] | [6] | [7] | [8] | [9] | [10] | [11] | [12] | [20] | [13] | [14] | [15] | [17] | [18] | [19]

CC(C)NCC(O)c1ccccc1Cl (stereo not given)
inactive: [1] | [2] | [3] | [4] | [5] | [6] | [8] | [9] | [10] | [11] | [12] | [20] | [13] | [14] | [15] | [16] | [17]

CNC(=O)Oc1cc(C)cc(C(C)C)c1
inactive: [1] | [2] | [3] | [4] | [5] | [7] | [9] | [10] | [11] | [12] | [20] | [13] | [14] | [15] | [17]

COc1ccc2c3c1O[C@H]1[C@H](O)CC[C@H]4[C@@H](C2)N(C)CC[C@@]341
inactive: [1] | [2] | [3] | [4] | [5] | [6] | [8] | [9] | [10] | [11] | [12] | [20] | [13] | [14] | [15] | [16] | [17] | [18] | [19]
